# About 830 (0.38%) of roughly 220,000 compounds were called active.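 How the source made its calls: active means compound inhibiting the enzyme by more than half at any dose during confirmatory dose-response retesting; inconclusive means strong single-dose inhibitors picked by rank but not retested; inactive means the rest.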 Only a sample is shown. Results with a measured potency or affinity are listed apart.
# Target: Leucine aminopeptidase (Plasmodium falciparum (isolate 3D7)) (UniProt Q8IL11)
# Assay: P. falciparum M17LAP inhibitors, primary screen, biochemical, fluorogenic H-Leu-NHMec substrate, 1536-well (AID 1619);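 further: plate controls were full reaction with DMSO carrier for no effect and no enzyme background for full effect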
# Conditions: recombinant M17LAP, H-Leu-NHMec fluorogenic kinetic assay; at 30 µM; stronger effect = higher value
# Chain of Leucine aminopeptidase (Plasmodium falciparum (isolate 3D7)) (Q8IL11 whole entry, looked up): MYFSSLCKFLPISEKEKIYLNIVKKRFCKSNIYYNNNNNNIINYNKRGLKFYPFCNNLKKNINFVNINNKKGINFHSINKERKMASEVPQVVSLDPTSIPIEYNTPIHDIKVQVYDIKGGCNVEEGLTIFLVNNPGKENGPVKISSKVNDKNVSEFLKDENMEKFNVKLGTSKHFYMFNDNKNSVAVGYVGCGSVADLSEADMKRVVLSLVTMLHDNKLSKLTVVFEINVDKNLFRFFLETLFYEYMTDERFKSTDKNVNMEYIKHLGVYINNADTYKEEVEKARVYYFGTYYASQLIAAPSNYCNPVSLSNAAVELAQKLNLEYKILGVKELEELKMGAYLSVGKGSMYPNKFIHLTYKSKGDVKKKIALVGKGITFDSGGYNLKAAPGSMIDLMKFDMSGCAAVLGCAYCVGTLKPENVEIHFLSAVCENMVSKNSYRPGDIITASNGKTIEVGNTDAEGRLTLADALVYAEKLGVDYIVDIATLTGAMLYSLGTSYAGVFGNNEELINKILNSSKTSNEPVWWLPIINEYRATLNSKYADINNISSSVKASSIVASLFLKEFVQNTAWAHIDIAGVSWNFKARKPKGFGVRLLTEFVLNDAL
row,SMILES,inhibition
1,COCCNC(=O)CN(c1ccccc1OC)S(C)(=O)=O,6.69% (inactive)
2,CC(=O)Nc1ccc(NC(=O)/C=C/c2ccccc2)cc1,-5.95% (inactive)
3,COc1cccc(OCCCCN2CC(C)OC(C)C2)c1 (stereo unspecified),8.69% (inactive)
4,O=C1OCCC1Sc1nc2cc(Cl)ccc2s1 (stereo unspecified),11.7% (inactive)
5,CSc1nc2cc(Cl)ccc2s1,-8.15% (inactive)
6,Cc1cc(C(F)(F)F)nc(SCC(=O)NC2CC3CCC2C3)n1 (stereo unspecified),4.48% (inactive)
7,O=C(N/N=C/c1cccc(O)c1)c1ccc(COc2cccc3cccnc23)cc1,3.53% (inactive)
8,Cc1ccccc1NC(C)C(=O)N/N=C/c1ccccc1OCc1cccc(Br)c1 (stereo unspecified),-0.47% (inactive)
9,COc1ccc(NC(C)C(=O)N/N=C/c2ccccc2OCc2cccc(Br)c2)cc1 (stereo unspecified),3.79% (inactive)
10,O=C(N/N=C/c1ccncc1)c1ccc(COc2cccc3cccnc23)cc1,8.86% (inactive)
11,COc1cccc(/C=N/NC(=S)Nc2cccc(C(=O)O)c2)c1O,44.2% (inactive)
12,CC(Nc1ccc(Br)cc1)C(=O)N/N=C/c1ccccc1OCc1ccccc1 (stereo unspecified),-9.93% (inactive)
13,CC1(C)CC2CC(C)(CN2/C=C2/CCCCC2=O)C1 (stereo unspecified),16.8% (inactive)
14,CCC1S/C(=N/N=C/c2ccco2)N(c2ccc(F)cc2)C1=O (stereo unspecified),5.93% (inactive)
15,O=[N+]([O-])c1cccc2ccc(/C=C/c3ccc(C(F)(F)F)cc3)nc12,5.36% (inactive)
16,Cc1cc(N=Cc2c(O)n(-c3ccc(C)c(C)c3)c(=O)c3ccccc23)no1,-34.1% (inactive)
17,COc1ccc(OCC(=O)OC(C)CN2CCOCC2)cc1 (stereo unspecified),4.55% (inactive)
18,COc1cccc(CC(=O)n2nc(N)c3cc4ccc(OC)cc4nc32)c1,-8.98% (inactive)
19,O=C(CCC(=O)N1CCN(S(=O)(=O)c2ccc(Cl)cc2)CC1)Nc1ccc2ccccc2c1,-4.1% (inactive)
20,CCc1ccc(C2NC(=S)NC3=C2C(=O)CC(C)(C)C3)cc1 (stereo unspecified),-1.26% (inactive)
21,CCOC(=O)c1c(C)[nH]c(C(=O)/C(C#N)=C/c2ccc(OC)c(OC)c2)c1C,9.47% (inactive)
22,CC(C)NC(=O)COC(=O)c1ccc(S(=O)(=O)N2CCCC2)cc1,-2.13% (inactive)
23,CCCS(=O)(=O)N1CCN(S(=O)(=O)c2ccccc2)CC1,-6.24% (inactive)
24,O=C(CCC(=O)N(CC(=O)NC1CCCCC1)c1ccc2c(c1)OCCO2)Nc1ccccn1,9.63% (inactive)
25,COc1ccc(Nc2nnc(SCC(=O)c3cc4ccccc4o3)s2)cc1,4.36% (inactive)
26,O=C(CSc1nnc(Nc2ccccc2F)s1)c1cc2ccccc2o1,32.5% (inactive)

row,SMILES,inhibition
1,O=S(=O)(c1ccccc1)N1CCN(c2nc(-c3cccs3)nc3ccccc23)CC1,4.27% (inactive)
2,CC(C)CC(NC(=O)c1cccs1)c1nnc(SCc2ccc(Cl)c(Cl)c2)n1C (stereo unspecified),4.91% (inactive)
3,C/C=C/C(=O)OCC(=O)Nc1ccc(SC(F)F)cc1,-1.79% (inactive)
4,Cc1nn(-c2ccccc2)c(N2CCCC2)c1/C=C1\N=C(c2ccccc2)OC1=O,2.36% (inactive)
5,O=C(CCC(=O)Nc1ccc(Cl)cc1Cl)NNC(=O)[C@@H]1CCCC[C@@H]1C(=O)O,-2.95% (inactive)
6,O=C(O)C1CCCCC1C(=O)Nc1ccccc1Cl (stereo unspecified),43.9% (inactive)
7,Cc1ccc(Cl)cc1NC(=O)C1CCCCC1C(=O)O (stereo unspecified),10.3% (inactive)
8,O=C(O)C1CC=CCC1C(=O)Nc1ccccc1C(=O)N1CCN(c2ccc(Cl)cc2)CC1 (stereo unspecified),56.6% (inactive)
9,O=C(O)C1CCCCC1C(=O)Nc1cccc2ccccc12 (stereo unspecified),39.5% (inactive)
10,O=C(O)C1CCCCC1C(=O)Nc1ccc(F)cc1F (stereo unspecified),41.3% (inactive)
11,COC(=O)c1ccccc1NC(=O)C1CC=CCC1C(=O)O (stereo unspecified),29.7% (inactive)
12,Cc1ccc(F)c(NC(=O)C2CCCCC2C(=O)O)c1 (stereo unspecified),4.08% (inactive)
13,COc1ccc(C(=O)Nc2cccc(-c3nc4ncccc4o3)c2C)cc1OC,2.86% (inactive)
14,COc1ccc(Cn2c(CCC(=O)Nc3ccc(C)cc3)nc3cccnc32)cc1,-4.5% (inactive)
15,CCOC(=O)C(C(=O)OCC)C1CS(=O)(=O)CC1C(C(=O)OCC)C(=O)OCC (stereo unspecified),17% (inactive)
16,COc1ccc(CCNC(=O)CC2Nc3ccccc3NC2=O)cc1 (stereo unspecified),3.68% (inactive)
17,COc1ccccc1NC(=O)NCc1ccco1,4.76% (inactive)
18,Cc1cc(=O)[nH]c(SCC(=O)Nc2ccc(Br)cn2)n1,19.5% (inactive)
19,O=C(O)C1CC=CCC1C(=O)NNc1c(Cl)cc(Cl)cc1Cl (stereo unspecified),3.9% (inactive)
20,O=C(O)C1=C(C(=O)Nc2cc(C(F)(F)F)ccc2Cl)CCCC1,8.32% (inactive)
21,O=C(NNC(=O)[C@H]1CC=CC[C@H]1C(=O)O)c1ccc(Cl)cc1Cl,0.37% (inactive)
22,O=C(CNC1CC1)Nc1cc(C(F)(F)F)ccc1Cl,1.31% (inactive)
23,CCOC(=O)c1cnc2c(OC)cccc2c1Nc1ccc2c(c1)OCCO2,2.45% (inactive)
24,O=C(Nc1nc2cc3c(cc2s1)OCCO3)c1ccc(N2C(=O)CCC2=O)cc1,0.52% (inactive)
25,O=C(O)c1cc2c(cc1Br)OCCCO2,-43.7% (inactive)
26,COc1ccc(OC)c(NC(=O)c2cccnc2Sc2ccccc2)c1,-17.3% (inactive)

row,SMILES,inhibition
1,CC1CC(C)CN(CCOc2ccc(Br)cc2)C1 (stereo unspecified),-2.12% (inactive)
2,CC(C)(C)C(=O)N1CCC[C@H]1C(O)(c1ccccc1)c1ccccc1,-4.15% (inactive)
3,OC(CNCc1ccccn1)c1ccccc1 (stereo unspecified),-7.85% (inactive)
4,COc1cccc(NC2=CC(=O)CC(C)(C)C2)c1,-33.9% (inactive)
5,COC(=O)C1=C(Nc2cc(Cl)cc(Cl)c2)CSC1,5.27% (inactive)
6,Clc1ccc(Nc2ccc(Cl)nn2)cc1,-4.12% (inactive)
7,S=c1[nH]nc(Nc2ccc(Cl)cc2)s1,11.5% (inactive)
8,Clc1cc(Cl)cc(Nc2ncnc(-n3cccc3)n2)c1,12.9% (inactive)
9,CCc1nc2c(c(=O)c3ccccc3n2C)c(=O)n1C1CCCCCC1,11% (inactive)
10,O=C(Nc1ccncc1)c1cccc2ccccc12,7% (inactive)
11,Cc1nc(NC(=O)Nc2ccc(Cl)cc2)sc1C,2.28% (inactive)
12,N#CC(C#N)=C1C=C2C=C(N3CCCCCC3)CCC2CC1 (stereo unspecified),10.6% (inactive)
13,N#CC(C#N)=C1C=C2C=C(N3CCCCC3)CCC2CC1 (stereo unspecified),0.1% (inactive)
14,O=C1c2ccccc2C(=O)c2cc(S(=O)(=O)Nc3ccccc3)ccc21,9.48% (inactive)
15,O=C(Nc1ccc(Cl)cc1)OCc1cn(-c2ccccc2)nn1,6.64% (inactive)
16,Cc1nn(-c2ccccc2)c(C)c1/C=N/O,4.53% (inactive)
17,CCOc1ccc(Oc2c(/C=N/NC(N)=O)c(C)nn2-c2ccccc2)cc1,3.82% (inactive)
18,Cc1nn(-c2ccccc2)c(C)c1/C=N/n1c(-c2ccccc2Br)n[nH]c1=S,-1.13% (inactive)
19,Cc1ccccc1-c1n[nH]c(=S)n1/N=C/c1c(C)nn(-c2ccccc2)c1C,6.29% (inactive)
20,C=CCSc1nnc(-c2ccccc2N=Cc2c(C)[nH]n(-c3ccccc3)c2=O)c(=O)[nH]1,56.2% (inactive)
21,CCSc1nnc(-c2cc(Br)ccc2N=Cc2c(C)[nH]n(-c3ccccc3)c2=O)c(=O)[nH]1,0.47% (inactive)
22,CC(C)[C@H](NC(=O)[C@H](CCCN=C(N)N)NC(=O)NC(Cc1ccccc1)C(=O)O)C(=O)NC(C=O)CCCN=C(N)N (stereo partly specified),6.32% (inactive)
23,O=c1[nH]c(-c2ccc3c(c2)OCO3)nc2c1sc(=S)n2-c1ccccc1,-0.6% (inactive)
24,Cc1cc(C(=O)O)ccc1-c1ccc(/C=C2\NC(=O)N(Cc3ccc(F)cc3)C2=O)o1,0.19% (inactive)
25,Cc1ccc(CN2C(=O)N/C(=C\c3ccc(-c4ccc(C(=O)O)cc4C)o3)C2=O)cc1,4.73% (inactive)
26,Nc1cnc(CNc2ccccc2Cl)cn1,4.54% (inactive)

row,SMILES,inhibition
1,CCn1c(N2CCN(S(=O)(=O)c3ccc(F)cc3)CC2)nc2ccccc21,2.95% (inactive)
2,CC(=O)Nc1ccc(NC(=O)COC(=O)c2n[nH]c3ccccc23)cc1,2.47% (inactive)
3,Nc1nonc1-c1nc2ccccc2n1CC(=O)N/N=C/c1ccc(-c2cccc(C(=O)O)c2)o1,31.4% (inactive)
4,Nc1nonc1-c1nc2ccccc2n1CC(=O)N/N=C\c1ccc(-c2ccc(Cl)cc2)o1,3.34% (inactive)
5,COc1cccc(C(=O)COC(=O)C(C)N2C(=O)C3C4C=CC(C4)C3C2=O)c1 (stereo unspecified),4% (inactive)
6,CC1CCc2nc(NCCO)nc(C(F)(F)F)c2C1 (stereo unspecified),7.69% (inactive)
7,COc1ccccc1CCc1nnc(CCC(=O)N(C)Cc2ccncc2C)o1,-1.17% (inactive)
8,Cc1ccc2oc(=S)n(C)c2c1,3.68% (inactive)
9,O=C(CSc1nnc(-c2ccc(O)cc2)n1Cc1ccco1)c1ccccc1,5.35% (inactive)
10,CCOC(=O)c1c(NC(=S)Nc2ccc(F)cc2)sc2c1CCC2,6.14% (inactive)
11,CCOC(=O)c1c(NC(=S)Nc2ccccc2)sc(C)c1C,26.5% (inactive)
12,NC(=O)c1c(NC(=S)Nc2ccccc2)sc2c1CCCC2,16.9% (inactive)
13,CCOC(=O)c1c(NC(=S)Nc2ccc(Cl)cc2)sc(C)c1C,12.6% (inactive)
14,OCCN1CCN(c2nc(-c3ccccc3)nc3c2oc2ccccc23)CC1,7.26% (inactive)
15,CNC(=O)N(C1=NCC(C)(C)S1)c1ccc(F)c(Cl)c1,-9.97% (inactive)
16,O/N=C/c1ccc(OCc2ccccc2)c(Cl)c1,13.4% (inactive)
17,O/N=C/c1ccc(OCc2ccccc2)c(Br)c1,6.58% (inactive)
18,COc1cc(/C=N/Nc2cccc(C)c2)ccc1OC(=O)c1ccco1,-4.8% (inactive)
19,COc1cc(/C=N/Nc2ccc(Cl)cc2)ccc1OC(=O)c1cccs1,4.49% (inactive)
20,COc1cc(/C=N/Nc2ccccc2)ccc1OC(=O)c1cccs1,1.12% (inactive)
21,O=C(O)c1cc(N/N=C/c2ccncc2)ccc1Cl,18.2% (inactive)
22,CSc1ccc(/C=N/Nc2ccc(Cl)c(C(=O)O)c2)cc1,12.6% (inactive)
23,COc1cc(/C=N/Nc2ccc3ccccc3c2)ccc1OC(=O)c1ccco1,0.98% (inactive)

# Reference: PubChem BioAssay AID1619 (SRMLSC, 2009)
